# Results taken from publication PMC12820563, “FoxP3 forms a head-to-head dimer in vivo and stabilizes its multimerization on adjacent microsatellites”.
# The full ranking holds about 16,000 sequences; the median of “rpm ratio (pull-down/input)” is about 0.94, and the highest 2% start at about 1.7. The entries come from a sample that favours the highest values as a whole.
# Target: T1, MBP-FoxP1dN (Mus musculus, UniProt P58462 326-579)
# T1 sequence: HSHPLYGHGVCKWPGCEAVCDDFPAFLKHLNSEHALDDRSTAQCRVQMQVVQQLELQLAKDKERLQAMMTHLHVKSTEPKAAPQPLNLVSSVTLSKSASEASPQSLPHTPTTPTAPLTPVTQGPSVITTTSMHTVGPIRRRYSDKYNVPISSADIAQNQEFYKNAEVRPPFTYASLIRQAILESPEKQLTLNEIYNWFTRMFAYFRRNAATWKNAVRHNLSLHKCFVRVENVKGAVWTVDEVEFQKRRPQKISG
# Test: PD-seq (MBP pull-down with sequencing); 20 mM Tris-HCl pH 7.5, 100 mM NaCl, 1.5 mM MgCl2, 0.4 uM protein, 0.1 uM dsDNA library, 30 min, room temperature, amylose pull-down; high values mean tight binding
# Settings: protein: recombinant; tags: His6-MBP; chain copies: 2; dsDNA, one strand shown
# How it was run: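 E. coli-expressed mouse FoxP3 or FoxP1 fragment, N-terminus removed and tagged with His6-MBP, was used at 0.4 µM against 0.1 µM of a Klenow-filled degenerate double-stranded DNA library. After 30 min at room temperature in Tris pH 7.5 buffer with NaCl and MgCl2, complexes were pulled down on amylose resin and washed three times. Binding is pull-down over input reads-per-million enrichment from pooled replicates of the proteinase K-released, PCR-barcoded, Illumina-sequenced DNA.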
row,Sequence,binding signal
1,GATGATTGTTCTCCCAGCTGATGAATTCGTTGGGTCGAGTAAACAAATTTTCCTAATCTTTCTGTTCAAGCGCCATCTAC,0.781 RPM ratio (pull-down/input)
2,GATGATTGTTCTCCCAGCTGATGAATTTTATGAATCGAGTAAACAAATTTTCCTAATCTTTCTGTTCAAGCGCCATCTAC,0.942 RPM ratio (pull-down/input)
3,GATGATTGTTCTCCCAGCTGATGAATTTACAATATCGAGTAAACAAATTTTCCTAATCTTTCTGTTCAAGCGCCATCTAC,1.63 RPM ratio (pull-down/input)
4,GATGATTGTTCTCCCAGCTGATGAATTTATTTTTTCGAGTAAACAAATTTTCCTAATCTTTCTGTTCAAGCGCCATCTAC,1.41 RPM ratio (pull-down/input)
5,GATGATTGTTCTCCCAGCTGATGAATTTTGCTTTTCGAGTAAACAAATTTTCCTAATCTTTCTGTTCAAGCGCCATCTAC,1.49 RPM ratio (pull-down/input)
6,GATGATTGTTCTCCCAGCTGATGAATTGTCGCTGTCGAGTAAACAAATTTTCCTAATCTTTCTGTTCAAGCGCCATCTAC,1.02 RPM ratio (pull-down/input)
7,GATGATTGTTCTCCCAGCTGATGAATTGGTCGCGTCGAGTAAACAAATTTTCCTAATCTTTCTGTTCAAGCGCCATCTAC,1.03 RPM ratio (pull-down/input)
8,GATGATTGTTCTCCCAGCTGATGAATTCAGATTATCGAGTAAACAAATTTTCCTAATCTTTCTGTTCAAGCGCCATCTAC,0.977 RPM ratio (pull-down/input)
9,GATGATTGTTCTCCCAGCTGATGAATTGTGTTGATCGAGTAAACAAATTTTCCTAATCTTTCTGTTCAAGCGCCATCTAC,2.46 RPM ratio (pull-down/input)
10,GATGATTGTTCTCCCAGCTGATGAATTCATCTTGTCGAGTAAACAAATTTTCCTAATCTTTCTGTTCAAGCGCCATCTAC,0.898 RPM ratio (pull-down/input)
11,GATGATTGTTCTCCCAGCTGATGAATTTTTTGTATCGAGTAAACAAATTTTCCTAATCTTTCTGTTCAAGCGCCATCTAC,1.26 RPM ratio (pull-down/input)
12,GATGATTGTTCTCCCAGCTGATGAATTGGGGCGGTCGAGTAAACAAATTTTCCTAATCTTTCTGTTCAAGCGCCATCTAC,0.782 RPM ratio (pull-down/input)
13,GATGATTGTTCTCCCAGCTGATGAATTTGTTATGTCGAGTAAACAAATTTTCCTAATCTTTCTGTTCAAGCGCCATCTAC,1.55 RPM ratio (pull-down/input)
14,GATGATTGTTCTCCCAGCTGATGAATTGATTGTTTCGAGTAAACAAATTTTCCTAATCTTTCTGTTCAAGCGCCATCTAC,1.61 RPM ratio (pull-down/input)
15,GATGATTGTTCTCCCAGCTGATGAATTTGAATTATCGAGTAAACAAATTTTCCTAATCTTTCTGTTCAAGCGCCATCTAC,0.969 RPM ratio (pull-down/input)
16,GATGATTGTTCTCCCAGCTGATGAATTTATTTCTTCGAGTAAACAAATTTTCCTAATCTTTCTGTTCAAGCGCCATCTAC,1.29 RPM ratio (pull-down/input)

row,Sequence,binding signal
1,GATGATTGTTCTCCCAGCTGATGAATTTGCAATATCGAGTAAACAAATTTTCCTAATCTTTCTGTTCAAGCGCCATCTAC,1.34 RPM ratio (pull-down/input)
2,GATGATTGTTCTCCCAGCTGATGAATTTACTAAATCGAGTAAACAAATTTTCCTAATCTTTCTGTTCAAGCGCCATCTAC,1.72 RPM ratio (pull-down/input)
3,GATGATTGTTCTCCCAGCTGATGAATTATTTCTGTCGAGTAAACAAATTTTCCTAATCTTTCTGTTCAAGCGCCATCTAC,1.11 RPM ratio (pull-down/input)
4,GATGATTGTTCTCCCAGCTGATGAATTGTTGTCATCGAGTAAACAAATTTTCCTAATCTTTCTGTTCAAGCGCCATCTAC,2.36 RPM ratio (pull-down/input)
5,GATGATTGTTCTCCCAGCTGATGAATTATCGTTATCGAGTAAACAAATTTTCCTAATCTTTCTGTTCAAGCGCCATCTAC,1.11 RPM ratio (pull-down/input)
6,GATGATTGTTCTCCCAGCTGATGAATTGTTTCTGTCGAGTAAACAAATTTTCCTAATCTTTCTGTTCAAGCGCCATCTAC,1.25 RPM ratio (pull-down/input)
7,GATGATTGTTCTCCCAGCTGATGAATTGTGTTATTCGAGTAAACAAATTTTCCTAATCTTTCTGTTCAAGCGCCATCTAC,2.18 RPM ratio (pull-down/input)
8,GATGATTGTTCTCCCAGCTGATGAATTTGATGTATCGAGTAAACAAATTTTCCTAATCTTTCTGTTCAAGCGCCATCTAC,1.25 RPM ratio (pull-down/input)
9,GATGATTGTTCTCCCAGCTGATGAATTTACGTAATCGAGTAAACAAATTTTCCTAATCTTTCTGTTCAAGCGCCATCTAC,1.82 RPM ratio (pull-down/input)
10,GATGATTGTTCTCCCAGCTGATGAATTTTTTATTTCGAGTAAACAAATTTTCCTAATCTTTCTGTTCAAGCGCCATCTAC,1.04 RPM ratio (pull-down/input)
11,GATGATTGTTCTCCCAGCTGATGAATTCTCGTCATCGAGTAAACAAATTTTCCTAATCTTTCTGTTCAAGCGCCATCTAC,0.998 RPM ratio (pull-down/input)
12,GATGATTGTTCTCCCAGCTGATGAATTGCTTCGCTCGAGTAAACAAATTTTCCTAATCTTTCTGTTCAAGCGCCATCTAC,0.992 RPM ratio (pull-down/input)
13,GATGATTGTTCTCCCAGCTGATGAATTCTTGTTGTCGAGTAAACAAATTTTCCTAATCTTTCTGTTCAAGCGCCATCTAC,2.6 RPM ratio (pull-down/input)
14,GATGATTGTTCTCCCAGCTGATGAATTTTTAATCTCGAGTAAACAAATTTTCCTAATCTTTCTGTTCAAGCGCCATCTAC,0.864 RPM ratio (pull-down/input)
15,GATGATTGTTCTCCCAGCTGATGAATTACTACCATCGAGTAAACAAATTTTCCTAATCTTTCTGTTCAAGCGCCATCTAC,1.13 RPM ratio (pull-down/input)
16,GATGATTGTTCTCCCAGCTGATGAATTGGCTAAGTCGAGTAAACAAATTTTCCTAATCTTTCTGTTCAAGCGCCATCTAC,0.879 RPM ratio (pull-down/input)
